In PubChem BioAssay:
For part of these data: Measured potencies and affinities stand elsewhere. Calls of active or inactive are those of the source.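 Rule for the calls, unless noted: active = compound raising the membrane signal above positive-control mean plus 3 SD in both repeats, and a primary screen hit; inactive = the rest.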

Key:
[1] = tested on: TRPC4 beta (transient receptor potential cation channel C4), mouse; experiment: TRPC4 cation channel opening, retest – cell-based, Fluo4 calcium, HEK293 TRPC4beta/mu-opioid, duplicates, 10 µM, confirmation (AID 2426;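 active = fluorescence ratio normalized to control raised more than 50% in primary screen plus both repeat runs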); settings: Fluo4 calcium fluorescence, at 10 µM; active compounds read high
[2] = tested on: transient receptor potential cation channel C4 beta (TRPC4), mouse; experiment: TRPC4 cation channel opening, second retest – cell-based, second round, Fluo4, HEK293 TRPC4beta/mu-opioid, 1 µM, confirmation (AID 2461;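 active = primary screen active and over 50% activation in each of two duplicate runs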); settings: Fluo4 calcium fluorescence, at 1 µM; active compounds read high
[3] = tested on: TRPC4 (transient receptor potential cation channel C4 beta), mouse; experiment: potentiation of DAMGO EC20 TRPC4 response – cell-based, second round, Fluo-4, HEK293 TRPC4beta/mu-opioid, 1 µM, confirmation (AID 2554;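 active = primary screen hit whose fluorescence ratio, in both repeats, exceeds the weak agonist control mean by 3 SD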); settings: DAMGO EC20, Fluo-4 calcium flux, at 1 µM; active compounds read high
[4] = tested on: TRPC4 beta (transient receptor potential cation channel C4), mouse; experiment: potentiation of DAMGO EC20 TRPC4 response – cell-based, Fluo-4, HEK293 TRPC4beta/mu-opioid, confirmation (AID 2555;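 active = primary screen hit whose calcium fluorescence ratio, in both repeats, exceeds the weak agonist control mean by 3 SD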); settings: DAMGO EC20, Fluo-4 calcium flux, at 10 µM; active compounds read high
[5] = molecular target: Short transient receptor potential channel 4 (Mus musculus) (UniProt Q9QUQ5); experiment: blockers of DAMGO-evoked TRPC4 calcium flux – cell-based, Fluo4, HEK293 TRPC4beta/mu-opioid, confirmation (AID 2636;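 active = calcium signal cut by more than 3 SD below the full-agonist control yet still positive, in both repeats and the earlier primary screen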); settings: at 10 µM; active compounds read high
Sequence of Short transient receptor potential channel 4 (Mus musculus) (Q9QUQ5 whole entry, looked up): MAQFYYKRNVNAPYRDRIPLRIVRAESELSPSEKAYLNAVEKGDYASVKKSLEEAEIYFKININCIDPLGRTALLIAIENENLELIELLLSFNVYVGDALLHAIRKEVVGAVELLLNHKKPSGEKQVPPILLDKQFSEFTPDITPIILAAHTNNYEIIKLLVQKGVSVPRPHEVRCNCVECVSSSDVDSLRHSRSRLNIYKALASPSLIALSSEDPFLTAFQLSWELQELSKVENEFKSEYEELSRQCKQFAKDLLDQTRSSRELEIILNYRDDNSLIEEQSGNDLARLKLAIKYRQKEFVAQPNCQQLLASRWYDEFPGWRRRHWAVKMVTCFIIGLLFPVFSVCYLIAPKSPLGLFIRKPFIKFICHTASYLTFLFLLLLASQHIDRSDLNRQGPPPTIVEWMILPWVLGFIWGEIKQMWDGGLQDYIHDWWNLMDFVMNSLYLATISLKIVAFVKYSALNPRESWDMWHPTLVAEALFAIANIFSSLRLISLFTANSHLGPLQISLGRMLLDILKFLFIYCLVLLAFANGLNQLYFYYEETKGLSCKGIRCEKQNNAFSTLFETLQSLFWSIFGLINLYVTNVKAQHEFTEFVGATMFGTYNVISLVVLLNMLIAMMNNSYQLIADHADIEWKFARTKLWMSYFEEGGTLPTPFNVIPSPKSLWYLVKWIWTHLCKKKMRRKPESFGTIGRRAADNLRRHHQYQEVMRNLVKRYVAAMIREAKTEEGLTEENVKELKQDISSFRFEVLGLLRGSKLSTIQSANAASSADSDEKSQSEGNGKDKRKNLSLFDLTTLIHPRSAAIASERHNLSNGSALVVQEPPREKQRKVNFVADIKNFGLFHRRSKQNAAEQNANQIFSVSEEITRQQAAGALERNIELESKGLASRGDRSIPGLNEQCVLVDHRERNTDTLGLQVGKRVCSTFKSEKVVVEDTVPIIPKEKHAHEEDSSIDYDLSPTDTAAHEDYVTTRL

[6] = molecular target: Short transient receptor potential channel 4 (Mus musculus) (UniProt Q9QUQ5); experiment: blockers of DAMGO-evoked TRPC4 calcium flux – cell-based, second round, Fluo4, HEK293 TRPC4beta/mu-opioid, 1 µM, confirmation (AID 2637;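 active = calcium signal ratio cut to more than 3 SD under the fully stimulated control mean yet still positive, in both repeats and the primary screen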;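 for inhibition: percent of integrated ratio relative to wells lacking test compound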); settings: at 1 µM; active compounds read high
[7] = molecular target: Short transient receptor potential channel 4 (Mus musculus) (UniProt Q9QUQ5); experiment: calcium entry via TRPC4 opening agents – cell-based, HEK293 TRPC4/mu-opioid, Fluo-4 calcium, dose response (AID 434937;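 active = primary screen activator hit with a dose response curve and TRPC4 channel activation at any tested dose; inactive = no activation, no dose response, or not a primary hit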)
[8] = molecular target: Short transient receptor potential channel 4 (Mus musculus) (UniProt Q9QUQ5); experiment: potentiation of DAMGO-evoked TRPC4 calcium signal – cell-based, HEK293 TRPC4/mu-opioid, Fluo-4 calcium, EC20 DAMGO, dose response (AID 434941;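 active = earlier screen potentiator hit that boosts the TRPC4 ion channel at some dose, with a dose response; inactive = no potentiation, no dose response, or not a prior hit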;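 note: calcium entry triggered by an EC20 dose of DAMGO at the co-expressed mu-opioid receptor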)
[9] = molecular target: Short transient receptor potential channel 6 (Mus musculus) (UniProt Q61143); experiment: TRPC6 blockade by TRPC4 inhibitor hits – cell-based, HEK293, membrane potential dye, duplicate, selectivity assay for TRPC4 inhibitor project, confirmation (AID 434948;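 active = active in primary screen and both duplicates, each dropping signal beyond three positive-control SD with fluorescence still positive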); settings: HEK293 TRPC6, membrane potential dye fluorescence, at 10 µM, stimulated with maximal-effect acetylcholine; active compounds read high
Sequence of Short transient receptor potential channel 6 (Mus musculus) (Q61143 whole entry, looked up): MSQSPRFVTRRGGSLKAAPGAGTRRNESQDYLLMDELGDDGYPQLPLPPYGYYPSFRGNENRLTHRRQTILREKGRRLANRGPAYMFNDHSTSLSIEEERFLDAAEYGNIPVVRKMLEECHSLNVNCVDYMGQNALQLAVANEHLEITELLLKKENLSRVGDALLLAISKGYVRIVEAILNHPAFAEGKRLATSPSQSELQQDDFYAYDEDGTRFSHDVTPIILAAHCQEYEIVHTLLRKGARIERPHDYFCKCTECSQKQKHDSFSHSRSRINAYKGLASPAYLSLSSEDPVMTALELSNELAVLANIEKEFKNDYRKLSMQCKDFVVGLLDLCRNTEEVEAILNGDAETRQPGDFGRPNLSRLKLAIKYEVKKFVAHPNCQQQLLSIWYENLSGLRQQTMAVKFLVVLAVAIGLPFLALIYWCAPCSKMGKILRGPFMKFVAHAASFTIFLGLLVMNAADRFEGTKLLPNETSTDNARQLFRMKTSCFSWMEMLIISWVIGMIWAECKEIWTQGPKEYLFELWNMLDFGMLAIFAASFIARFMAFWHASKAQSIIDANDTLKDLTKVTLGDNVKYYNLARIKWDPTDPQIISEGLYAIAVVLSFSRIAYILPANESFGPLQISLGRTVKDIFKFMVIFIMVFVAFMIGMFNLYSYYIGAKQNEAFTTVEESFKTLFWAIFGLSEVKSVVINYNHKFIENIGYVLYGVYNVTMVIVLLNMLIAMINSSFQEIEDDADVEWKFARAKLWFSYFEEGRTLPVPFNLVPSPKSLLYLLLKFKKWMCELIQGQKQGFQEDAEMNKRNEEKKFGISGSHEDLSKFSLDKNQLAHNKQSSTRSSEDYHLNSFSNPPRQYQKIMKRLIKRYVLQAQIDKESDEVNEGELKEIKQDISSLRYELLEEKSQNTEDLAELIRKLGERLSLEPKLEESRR

[10] = molecular target: Short transient receptor potential channel 6 (Mus musculus) (UniProt Q61143); experiment: TRPC6 opening by TRPC4 activator hits – cell-based, HEK293, membrane potential dye, duplicate, selectivity assay for TRPC4 activator project, confirmation (AID 434950;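 active = membrane potential signal rise above negative control mean plus 3 SD in both duplicates, also active in the earlier TRPC4 screen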); settings: HEK293 TRPC6, membrane potential fluorescence, at 10 µM; activation: active compounds read high; outcome: activation
[11] = molecular target: Short transient receptor potential channel 6 (Mus musculus) (UniProt Q61143); experiment: positive modulators of mouse TRPC6 channel – HEK293 cells, membrane potential dye, duplicate, selectivity assay for TRPC4 potentiator project, confirmation (AID 434952); settings: HEK293 TRPC6, membrane potential dye fluorescence, at 10 µM, maximal acetylcholine added after compound; active compounds read high
[12] = molecular target: Short transient receptor potential channel 4 (Mus musculus) (UniProt Q9QUQ5); experiment: calcium flux activators in TRPC4/5HT1a cells, counter-screen for TRPC4 activator project, cell-based, second counter screen, HEK293 TRPC4/5HT1a, Fluo-4 (AID 434977;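 active = calcium signal rise above buffer-control mean plus 5 SD in both duplicates, and also a hit in the primary screen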); settings: Fluo-4 calcium flux, at 10 µM; active compounds read high
[13] = serotonin-gated TRPC4 signal block – cell-based, second counter screen, HEK293 TRPC4/5HT1a, Fluo-4, counter-screen for TRPC4 inhibitor project, confirmation (AID 434978;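 active = primary screen active whose calcium signal fell more than 3 SD beyond the full-serotonin control mean in both duplicate plates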;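 for outcome: serotonin given first at submaximal then at maximal dose after compound preincubation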); settings: Fluo-4 calcium flux, at 10 µM, serotonin added to trigger calcium flux; active compounds read high
[14] = tested on: TRPC4 (mouse), co-expressed with 5HT1a in HEK293; experiment: enhancement of serotonin-evoked TRPC4 response – cell-based, second counter screen, HEK293 TRPC4/5HT1a, Fluo-4, counter-screen for TRPC4 potentiator project, confirmation (AID 434979;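 active = signal rise over 3 SD above mean of control wells given weak agonist, in both repeats and first screen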); settings: Fluo-4 calcium flux, at 10 µM, serotonin added at its EC20 dose; active compounds read high
[15] = nonspecific calcium rise without TRPC4 – cell-based, HEK293 mu-opioid receptor line, counter-screen for TRPC4 activator project, confirmation (AID 449723;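 active = hit in primary screen, with calcium signal over 5 SD above buffer well mean in both duplicates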;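 note: counter screen cells carry the mu-opioid receptor alone and lack TRPC4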); settings: HEK293 mu-opioid cells, Fluo-4 calcium fluorescence, at 10 µM; active compounds read high
[16] = nonspecific potentiation of DAMGO calcium response – cell-based, HEK293 mu-opioid receptor line, counter-screen for TRPC4 allosteric potentiator project, confirmation (AID 449724;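 active = calcium signal rise more than 3 SD above the low-dose agonist control mean, in both duplicate plates and the primary screen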); settings: HEK293 mu-opioid receptor cells, Fluo-4 calcium flux, at 10 µM, compound added before EC20 DAMGO stimulus; active compounds read high

Measured: inhibition

COc1ccc(Cl)cc1N/C(N)=N/c1nc(C)cc(C)n1
active: [5] 94% | [6] 53% | [9] 58% | [13] 15.3%
inactive: all other assays above

CCCCCC[N+](C)(C)CC/C=C1/c2ccccc2Sc2ccc(Cl)cc21
active: [5] 83% | [6] 61% | [9] 42.5% | [13] 31.8%
inactive: all other assays above

CCOc1cc(/C=C2\C(=N)N3N=CSC3=NC2=O)ccc1OS(=O)(=O)c1ccccc1
active: [5] 96% | [13] 16.2%
inactive: all other assays above

CCc1cc(C(c2cccc(OC)c2)N2CCOCC2)c(NC(=O)c2ccccc2)s1 (stereo not given)
active: [5] 62% | [13] 28%
inactive: all other assays above

CCCOc1cccc(C(=O)NCCNC(=O)c2ccco2)c1
inactive: all assays above

Cc1nc2ccccc2n1Cc1ccc(Br)cc1
active: [5] 96% | [6] 74% | [13] 9.19%
inactive: all other assays above

COC(=O)c1cccc(NC(=S)Nc2cccc(Cl)c2Cl)c1
active: [5] 78%
inactive: all other assays above

Cc1ccc(/C=C2\SC(=S)N(C(Cc3ccccc3)C(=O)O)C2=O)cc1 (stereo not given)
active: [13] 18.3%
inactive: all other assays above

OCCNCc1cc(Br)ccc1OCc1ccc(F)cc1
active: [5] 94% | [6] 45% | [13] 21.1%
inactive: all other assays above

CN1/C(=C\C(=O)C[n+]2ccc3ccccc3c2)C(C)(C)c2ccccc21
active: [5] 96%
inactive: all other assays above

Cc1c(C(=O)NCC(c2ccco2)N(C)C)oc2c(Cl)cccc12 (stereo not given)
active: [5] 94% | [6] 70%
inactive: all other assays above

Cc1ccc2nc3c(c(N)c2c1)CCN3C
active: [5] 90% | [6] 51% | [9] 35.5% | [13] 15.4%
inactive: all other assays above

c1ccc(Cn2c(NCc3ccco3)nc3ccccc32)cc1
active: [5] 95% | [6] 75% | [13] 25.2%
inactive: all other assays above

COc1ccccc1Nc1nc(NCC2CCCO2)c2ccccc2n1 (stereo not given)
active: [5] 91% | [6] 50% | [9] 10% | [13] 31.5%
inactive: all other assays above

Cc1ccc(NC(=O)CSCC(=O)OCc2cc(=O)oc3cc(O)ccc23)c(C)c1
active: [5] 80%
inactive: all other assays above
